These results are taken from PubChem BioAssay.

This assay concerns Sonic hedgehog protein (Shh). Put plainly: small-molecule binders of Shh protein, primary screen, biochemical, small-molecule microarray, 635/667 nm fluorescence (AID 1151).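 Note: Shh protein binding to compounds spotted on small-molecule microarray slides; score combines spot fluorescence intensity with signal-to-noise across triplicate slides.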 To be noted: small-molecule microarray binding, 635 nm fluorescence; higher = more signal.
The compound `COc1ccc([Si](C)(C)[C@@H]2[C@@H](CCO)O[C@]3(C(=O)N(Cc4cccc(N5CCOC5=O)c4)c4ccccc43)[C@H]2C)cc1` gave a composite z-score of 0.529.
Regarding `CCOC(=O)C1=CC[C@H]2C(=O)N(c3ccccc3)C(=O)[C@@H]12`, the composite z-score amounted to 0.814.
For `CCOC(=O)C[C@H]1[C@H](OC(=O)c2ccc(C(=O)c3ccccc3)cc2)[C@@H](NC(=O)Cc2ccc(OC)cc2)c2cc(OCCCO)ccc2N1C(=O)c1ccc2ccccc2n1`, the composite z-score amounted to 0.671.
As to `COC(=O)[C@@]1(Cc2ccc(F)cc2)[C@H]2c3cc(C(=O)N(C)C)n(Cc4cc(C)n(C)n4)c3C[C@H]2CN1C(=O)c1ccccc1`, the composite z-score is 0.303.
With `CCCC[C@@H]1C[C@H]1[C@@H](NC(=O)c1cccnc1)c1ccc(Cl)cc1` the figure was -1.35.
The compound `[N-]=[N+]=Nc1ccccc1C[C@@]1(C(=O)N2CCCCC2)N=C(c2ccc(OCCCO)cc2)O[C@@H]1c1ccccc1N=[N+]=[N-]` came in with a composite z-score of 0.248.
`C=CCC(OC(C)=O)[C@@H]1[C@@H](N(Cc2ccc(-c3cccc(C(F)(F)F)c3)o2)C(=O)c2cccc3ccccc23)c2cc(OCCCO)ccc2N1C(=O)Cc1ccc2ccccc2c1` (stereo partly specified) registered a composite z-score of 0.248.
As for `CCCCN1CC=CC23O[C@@H]4C=CCOC(=O)[C@@H]4[C@H]2C(=O)N(CCCCCCO)[C@@H]3C1=O` (stereo partly specified), the composite z-score was -0.711.
In the case of `O=C1C2C=CC(C(O)C=Cc3ccc([N+](=O)[O-])cc3)N(n3cnnc3)C2C(=O)N1Cc1ccccc1` (stereo unspecified), the composite z-score is 0.287.
In turn, `O=C1[C@H]2C=C(Br)[C@H](C[C@@H]2OCCCCCCO)[C@@]12CO2` displayed a composite z-score of 0.129.
In the case of `CCCCCCCCCCC(O)C1C=CC2C(=O)NC(=O)C2N1Nc1ccc(Cl)cc1Cl` (stereo unspecified), the composite z-score is -0.349.
